PubChem BioAssay (NCI)
This is part of a sample that, as a whole, favours compounds with a hit. Of some 79,000 tested, about 15% had one in any assay. A number with no mark means an inactive call. Calls of active or inactive are those of the source. Rule as the data show it: active = growth inhibition above about 70%; inactive = the rest.

test: NCI Yeast Anticancer Drug Screen. Data for the mlh1 rad18 strain (AID 175); details: S. cerevisiae mlh1 rad18 strain growth inhibition; at 5.0 µM (retest, dose inferred, filed as 0.5); active compounds read high
Experimental: Growth inhibition of yeast strains with defined genetic alterations is measured as a screen for potential anti-cancer activity. Selected strains with alterations in DNA damage repair or cell cycle control were exposed to compounds and growth inhibition was measured relative to vehicle treated controls. The strain used in this assay is mlh1 rad18

Question: Which growth inhibition does the source give for `N#C[S-].[Ce+3].c1cnc2c(c1)ccc1cccnc12.c1cnc2c(c1)ccc1cccnc12.c1cnc2c(c1)ccc1cccnc12` here?
Answer: 97% (active)

Question: Which growth inhibition does the source give for `Cc1ccc(S(=O)(=O)N=S(=O)(CCCl)CCCl)cc1` here?
Answer: 27%

Question: Which growth inhibition does the source give for `Cc1cc(C)c(C[N+](C)(C)C)c(C)c1C` here?
Answer: 88% (active)

Question: For `CC(=O)NC1=C(N(CCCl)CCCl)C(=O)c2ccccc2C1=O`, which growth inhibition is on record?
Answer: 18%

Question: Which growth inhibition does the source give for `O=C(O)C(F)(F)F.[Ag]` here?
Answer: 99% (active)

Question: With `C=NCC#N` as the compound, how does the growth inhibition read?
Answer: 3%

Question: With `CCCC(=O)O.CCCC(=O)O.CCCC(=O)O.CCCC(=O)O.[Rh].[Rh]` as the compound, how does the growth inhibition read?
Answer: 29%

Question: For `O=c1s[se]c2ccccc12`, which growth inhibition is on record?
Answer: 25%

Question: Which growth inhibition does the source give for `COc1ccccc1C(Cc1ccc(N2C(N)=NC(N)=NC2(C)C)cc1)C(=O)Nc1ccc(S(=O)(=O)F)cc1` (stereo not given) here?
Answer: 2%

Question: Which growth inhibition does the source give for `CC(C)(C)S.[Hg]` here?
Answer: 75% (active)

same assay, conditions: S. cerevisiae mlh1 rad18 strain growth inhibition; at 50.0 µM (retest, dose inferred, filed as 5.0); active compounds read high

Question: For `N#C[S-].[Ce+3].c1cnc2c(c1)ccc1cccnc12.c1cnc2c(c1)ccc1cccnc12.c1cnc2c(c1)ccc1cccnc12`, which growth inhibition is on record?
Answer: 99% (active)

Question: Which growth inhibition does the source give for `Cc1ccc(S(=O)(=O)N=S(=O)(CCCl)CCCl)cc1` here?
Answer: 98% (active)

Question: Which growth inhibition does the source give for `Cc1cc(C)c(C[N+](C)(C)C)c(C)c1C` here?
Answer: 96% (active)

Question: For `CC(=O)NC1=C(N(CCCl)CCCl)C(=O)c2ccccc2C1=O`, which growth inhibition is on record?
Answer: 98% (active)

Question: For `O=C(O)C(F)(F)F.[Ag]`, which growth inhibition is on record?
Answer: 99% (active)

Question: For `C=NCC#N`, which growth inhibition is on record?
Answer: 3%

Question: With `CCCC(=O)O.CCCC(=O)O.CCCC(=O)O.CCCC(=O)O.[Rh].[Rh]` as the compound, how does the growth inhibition read?
Answer: 52%

Question: Which growth inhibition does the source give for `O=c1s[se]c2ccccc12` here?
Answer: 97% (active)

Question: Which growth inhibition does the source give for `COc1ccccc1C(Cc1ccc(N2C(N)=NC(N)=NC2(C)C)cc1)C(=O)Nc1ccc(S(=O)(=O)F)cc1` (stereo not given) here?
Answer: 18%

Question: For `CC(C)(C)S.[Hg]`, which growth inhibition is on record?
Answer: 99% (active)

same assay, conditions: S. cerevisiae mlh1 rad18 strain growth inhibition; at 50.0 µM; active compounds read high

Question: With `CCC(C)C1NC(=O)C2CCCN2C(=O)C(CC2CO2)OC(=O)CCNC(=O)C(C)N(C)C(=O)C(C(C)C)N(C)C1=O` (stereo not given) as the compound, how does the growth inhibition read?
Answer: 28.8%

Question: With `CCCC(C)OP(=O)(OCC)OCC` (stereo not given) as the compound, how does the growth inhibition read?
Answer: -3.5%

Question: With `CCOP(=O)(OCC)/C(C#N)=C/c1cc(O)ccc1O` as the compound, how does the growth inhibition read?
Answer: -45.8%

Question: For `N#C[S-].[Ce+3].c1cnc2c(c1)ccc1cccnc12.c1cnc2c(c1)ccc1cccnc12.c1cnc2c(c1)ccc1cccnc12`, which growth inhibition is on record?
Answer: 92.8% (active)

Question: With `Cc1ccc(S(=O)(=O)N=S(=O)(CCCl)CCCl)cc1` as the compound, how does the growth inhibition read?
Answer: 96.7% (active)

Question: Which growth inhibition does the source give for `CCC[CH2][Sn]1([CH2]CCC)[O]C(=O)c2ccc(N)cc2[O]1` here?
Answer: 89.8% (active)

Question: For `Cc1cc(C)c(C[N+](C)(C)C)c(C)c1C`, which growth inhibition is on record?
Answer: 98.9% (active)

Question: With `CC(=O)NC1=C(N(CCCl)CCCl)C(=O)c2ccccc2C1=O` as the compound, how does the growth inhibition read?
Answer: 98.9% (active)

Question: For `Cc1ccc(C2=NOP(c3ccccc3)(c3ccccc3)(c3ccccc3)C2)cc1`, which growth inhibition is on record?
Answer: 23.9%

Question: For `Nc1nc(N)c2cnnn2n1`, which growth inhibition is on record?
Answer: 20.8%

Question: With `O=C(O)C(F)(F)F.[Ag]` as the compound, how does the growth inhibition read?
Answer: 97.6% (active)

Question: For `COc1cc(C(=O)O)cc(OC)c1OC`, which growth inhibition is on record?
Answer: -9.95%

Question: Which growth inhibition does the source give for `C=NCC#N` here?
Answer: 26.9%

Question: Which growth inhibition does the source give for `CCCC(=O)O.CCCC(=O)O.CCCC(=O)O.CCCC(=O)O.[Rh].[Rh]` here?
Answer: 24.1%

Question: Which growth inhibition does the source give for `CC(=O)Oc1ccc([As](=O)(O)O)cc1` here?
Answer: 1.05%

Question: For `O=c1s[se]c2ccccc12`, which growth inhibition is on record?
Answer: 91.9% (active)

Question: Which growth inhibition does the source give for `COc1ccccc1C(Cc1ccc(N2C(N)=NC(N)=NC2(C)C)cc1)C(=O)Nc1ccc(S(=O)(=O)F)cc1` (stereo not given) here?
Answer: 99% (active)

Question: For `CC(C)(C)S.[Hg]`, which growth inhibition is on record?
Answer: 99.5% (active)

Question: For `N#CS.N=C=S.N=C=S.[Cu+2].[NH2-].[NH2-].[NH2-].[NH2-].c1ccc2ncccc2c1`, which growth inhibition is on record?
Answer: -12.5%

Question: For `CCN1C(=O)C(=C/C=C/c2ccc([N+](=O)[O-])cc2)C(=O)N(CC)C1=S`, which growth inhibition is on record?
Answer: 18.1%
